Assay results as given in PubChem BioAssay (NCATS).
A number with no mark means an inactive call. Inconclusive results are not listed. Entries that show only a call come without a potency. The source made the active and inactive calls. Calls follow the shape of the dose curve; as a rule, active = well fitted curve in the direction sought with a large enough effect; inconclusive = small, poorly fitted or top-dose-only effect, or another doubt; inactive = no such curve, though single readings can be large; an effect the other way counts as inactive or inconclusive.

What was measured:
[1] = target: Arylsulfatase A (Homo sapiens) (UniProt P15289); assay: qHTS screen for enhancers of Arylsulfatase A (ASA1): LOPAC Validation Assay (AID 720538); also: potency is read from the fitted curve at half-maximal effect
Arylsulfatase A (Homo sapiens), sequence (P15289 whole entry, looked up): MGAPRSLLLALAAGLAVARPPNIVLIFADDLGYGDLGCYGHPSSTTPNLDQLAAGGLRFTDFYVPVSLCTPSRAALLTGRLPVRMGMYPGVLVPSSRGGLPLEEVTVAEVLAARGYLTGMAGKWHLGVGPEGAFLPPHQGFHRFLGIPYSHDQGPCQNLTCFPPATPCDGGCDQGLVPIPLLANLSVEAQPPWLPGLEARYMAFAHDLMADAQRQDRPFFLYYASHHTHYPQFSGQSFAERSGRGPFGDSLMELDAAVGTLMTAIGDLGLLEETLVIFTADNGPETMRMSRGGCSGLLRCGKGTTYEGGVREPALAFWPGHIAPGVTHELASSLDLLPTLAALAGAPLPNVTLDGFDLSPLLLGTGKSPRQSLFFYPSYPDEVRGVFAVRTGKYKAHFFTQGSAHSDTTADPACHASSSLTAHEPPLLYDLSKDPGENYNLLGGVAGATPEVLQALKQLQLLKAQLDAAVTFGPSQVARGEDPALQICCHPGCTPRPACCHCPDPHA
Procedure, shortened: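 First, ASA-I179S fibroblasts from an MLD patient adhered for 6 hrs. Next, compounds were added for 48h. Then pNCS substrate (0.5mM final) with lysis buffer reacted 14h at room temperature before NaOH stop and fluorescence measurement.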

[2] = qHTS for compounds that reverse cellular toxicity of Amyloid beta (A-beta) peptide in yeast: LOPAC Validation Assay (AID 720559); details: Potency: rescue of growth toxicity
Procedure, shortened: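 Activity is expressed relative to DMSO and an equimolar ferric chloride/clioquinol mix. Compounds were pinned into medium with A-beta-expressing yeast, grown 48 hr at 30 C, then read by absorbance at 600 nm.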

[3] = qHTS for Activators of Parkin Expression: LOPAC Validation Assay (NLuc Reporter) (AID 720572)
Procedure, shortened: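 Neuronal cells with a Parkin promoter-driven FLuc/NLuc coincidence reporter were treated 24 h at 37 C in 7-point dose response (LOPAC). NLuc luminescence read after FLuc; signals normalized to DMSO and positive control (100%).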

| SMILES | Potency [1] | Potency [2] | Potency [3] |
| --- | --- | --- | --- |
| Cn1cc(C2=C(c3ccc(Cl)cc3Cl)C(=O)NC2=O)c2ccccc21 | inactive | inactive | inactive |
| CO/S(=N\S(=O)(=O)c1ccc(Cl)cc1)c1ccc([N+](=O)[O-])cc1 (stereo not drawn) | inactive | inactive | inactive |
| Cn1c(=O)c2[nH]c(-c3ccccc3)nc2n(C)c1=O | inactive | inactive | inactive |
| O=C1C(SCCO)=C(SCCO)C(=O)c2ccccc21 | inactive | inactive | inactive |
| N=c1ccn2c(n1)O[C@H]1[C@H](O)[C@@H](CO)O[C@H]12 | inactive | inactive | inactive |
| O=C(Nc1cccc(C(=O)Nc2ccc(S(=O)(=O)O)c3cc(S(=O)(=O)O)cc(S(=O)(=O)O)c23)c1)Nc1cccc(C(=O)Nc2ccc(S(=O)(=O)O)c3cc(S(=O)(=O)O)cc(S(=O)(=O)O)c23)c1 | inactive | inactive | inactive |
| CCCCCCCCCCCCCCCCCCNC(=O)OCC(COP(=O)([O-])OCC[n+]1ccsc1)OC (stereo not drawn) | inactive | inactive | inactive |
| CN(C)c1ccc(/C=C2\C(=O)Nc3ccccc32)cc1 | inactive | inactive | inactive |
| CN1CCc2cc(O)c(O)cc2C(c2ccccc2)C1 (stereo not drawn) | 21.3 µM (active) | inactive | inactive |
| O=[N+]([O-])c1ccc2c(c1)S(=O)(=O)C=C2 | inactive | inactive | inactive |
| CCNC(=O)[C@H]1O[C@@H](n2cnc3c(N)nc(NCCc4ccc(CCC(=O)O)cc4)nc32)[C@H](O)[C@@H]1O | inactive | inactive | inactive |
| CC(C)ON([C@@H](C(=O)NO)C(C)C)S(=O)(=O)c1ccc(-c2ccccc2)cc1 | inactive | inactive | inactive |
| CNC(=O)[C@H]1O[C@@H](n2cnc3c(NCc4ccc(N)cc4)ncnc32)[C@H](O)[C@@H]1O | inactive | inactive | inactive |
| O=C(/C=C/c1ccc(O)c(O)c1)OCCc1ccccc1 | inactive | inactive | inactive |
| CSc1nc(N)c2ncn([C@@H]3O[C@H](COP(=O)(O)OP(=O)(O)OP(=O)(O)O)[C@@H](O)[C@H]3O)c2n1 | inactive | inactive | inactive |
| O=C1NC(=O)/C(=C/c2ccc(-c3ccc(F)cc3O)o2)S1 | inactive | inactive | inactive |
| CC(COc1ccc(/C=C/c2ccccc2)cc1)[N+](C)(C)C (stereo not drawn) | inactive | inactive | inactive |
| NCCSSCCN | inactive | inactive | inactive |
| Nc1nc(Nc2ccccc2)nc2c1ncn2[C@@H]1O[C@H](CO)[C@@H](O)[C@H]1O | inactive | inactive | inactive |
| O=C(O)CC[C@@H](C(=O)O)N1C(=O)c2ccccc2C1=O | inactive | inactive | inactive |

| SMILES | Potency [1] | Potency [2] | Potency [3] |
| --- | --- | --- | --- |
| O=[N+]([O-])c1ccc(CSc2ncnc3c2ncn3[C@@H]2O[C@H](CO)[C@@H](O)[C@H]2O)cc1 | inactive | inactive | inactive |
| CN(C)c1nc(N)c(C(=O)N=C(N)N)nc1Cl | inactive | inactive | inactive |
| C=C[C@@H]1CN2CC[C@@H]1C[C@H]2[C@H](O)c1ccnc2ccc(OC)cc12 | inactive | inactive | inactive |
| O=C(c1ccc(OCCCc2cnc[nH]2)cc1)C1CC1 | inactive | inactive | inactive |
| Cc1cc2c(cc1Cl)N(C(=O)Nc1ccc(Oc3cccnc3C)nc1)CC2 | inactive | inactive | inactive |
| CCCCCCCCc1ccc(-c2ccc(C(=O)O)cc2)cc1 | inactive | inactive | inactive |
| O=c1[nH]c2cc([N+](=O)[O-])c([N+](=O)[O-])cc2[nH]c1=O | 8.49 µM (active) | inactive | inactive |
| Clc1ccc(N2CCN(Cc3c[nH]c4ncccc34)CC2)cc1 | inactive | inactive | inactive |
| OC[C@H]1O[C@@H](n2cnc3c(Nc4ccccc4)ncnc32)[C@H](O)[C@@H]1O | inactive | inactive | inactive |
| COc1cccc(C(=O)NCCN2CCN(c3ccc(Cl)cc3)CC2)c1 | inactive | inactive | inactive |
| O=C(O)[C@@H]1C[C@H](C(=O)O)N1 | inactive | inactive | inactive |
| NS(=O)(=O)C#Cc1ccccc1 | inactive | inactive | inactive |
| CC12C(=O)OC(=O)C1(C)C1CCC2O1 (stereo not drawn) | inactive | inactive | inactive |
| O=C(O)CCCC[C@@H]1CCSS1 | inactive | inactive | inactive |
| CN1CCc2cc(NC(=O)Nc3cccnc3)ccc21 | inactive | inactive | inactive |
| NCCCCCCCCCCN |  | inactive | inactive |
| N.N.N.N.N.N.N.N.N.N.N.N.N.N.O.O.[Ru+4].[Ru+5].[Ru+5] |  | inactive | inactive |
| CC(C)(C)c1ccc(S(=O)(=O)/C=C/C#N)cc1 | inactive | inactive | inactive |
| O=C(O)c1cc([N+](=O)[O-])ccc1NCCCc1ccccc1 | inactive | inactive | inactive |
| COc1ccc(NC(=O)/C=C/c2ccc(Cl)cc2)cc1 | inactive | inactive | inactive |
